Assay outcomes deposited in PubChem by National Center for Advancing Translational Sciences (NCATS).
Only some compounds are listed: those with a hit (about 10% of all), similar ones and a draw of the others.
VDR inhibitor – vitamin D3 receptor (human) inhibition; P11473; VDR-SRC2-3 peptide fluorescence polarization, 2 h; Potency, µM, for inactives: max response, negative = inhibition, actives largely listed as inhibitors; 400,000 tested, 0.93% active; AID 504847; also: potency is read from the fitted curve at half-maximal effect
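Compounds are added to VDR with labelled SRC2-3 coactivator peptide and held 2 h at room temperature. Inhibition of the VDR–peptide interaction is then read as a change in fluorescence polarization.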
G9a block – blocks human histone lysine methyltransferase G9a | Q96KQ7 | G9a H3K9 monomethylation, AlphaScreen, 2 h | Potency, µM (series often up to 102 µM), inactives show at the top dose activity, negative = inhibition, actives largely listed as inhibitors | 350,000 tested, 8.8% active | AID 504332; also: potency is read from the fitted curve at half-maximal effect; nearly all actives have a fitted effect of over 75% in size
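Signal arises when biotinylated H3K9 peptide, once monomethylated, bridges streptavidin donor and antibody-captured acceptor beads. Enzyme at 20 nM was preincubated 15 min with test compounds; peptide 500 nM and SAM 20 uM then reacted for 2 h.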
CCT modulator – modulators of cytosolic chaperonin (CCT/TRiC) activity | purified chaperonin ATPase assay, HTRF ADP detection, 30 min | activity change, % (no concentration beside the values), hits read low | 360,000 tested, 0.3% active; in the data active = activity change below about -30%
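ATPase activity: ADP formed was measured by HTRF Transcreener (665/615 nm ratio) after 30 min at 37 deg C with 10 uM ATP. Compounds screened at one 76 uM concentration against 40 or 20 nM TRiC in Tris pH 7.4/KCl/MgCl2/DTT buffer.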
MmCpn inh – M. maripaludis TRiC chaperonin inhibition. AID 504842. purified Mm-Cpn ATPase, ADP Transcreener TR-FRET. Potency, µM (series often up to 76.9 µM), inactives show at the highest dose activity, negative = inhibition, most hits filed as inhibitors. 330,000 tested, 0.031% active; also: potency is read from the fitted curve at half-maximal effect; nearly all actives have a fitted effect of over 80% in size
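Measured: ADP formation by purified Mm-CPN. Conditions: 25 nM protein, 10 uM ATP, Tris pH 7.4 with Mg2+, K+ and DTT, 37°C for 30 min. Detection: Transcreener HTRF after 30 min at room temperature.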
PLK1 PBD block – inhibitors of human PLK1 polo-box domain binding. Potency, µM, for the others: max response, negative = inhibition, most hits filed as inhibitors. P53350. 360,000 tested, 2.8% active. Plk1 PBD binding of FITC phosphopeptide, fluorescence polarization; also: potency is read from the fitted curve at half-maximal effect; series mostly up to about 57 µM; nearly all actives have a fitted effect of over 65% in size
Target sequence (P53350 whole entry, looked up, the tested form may be a part): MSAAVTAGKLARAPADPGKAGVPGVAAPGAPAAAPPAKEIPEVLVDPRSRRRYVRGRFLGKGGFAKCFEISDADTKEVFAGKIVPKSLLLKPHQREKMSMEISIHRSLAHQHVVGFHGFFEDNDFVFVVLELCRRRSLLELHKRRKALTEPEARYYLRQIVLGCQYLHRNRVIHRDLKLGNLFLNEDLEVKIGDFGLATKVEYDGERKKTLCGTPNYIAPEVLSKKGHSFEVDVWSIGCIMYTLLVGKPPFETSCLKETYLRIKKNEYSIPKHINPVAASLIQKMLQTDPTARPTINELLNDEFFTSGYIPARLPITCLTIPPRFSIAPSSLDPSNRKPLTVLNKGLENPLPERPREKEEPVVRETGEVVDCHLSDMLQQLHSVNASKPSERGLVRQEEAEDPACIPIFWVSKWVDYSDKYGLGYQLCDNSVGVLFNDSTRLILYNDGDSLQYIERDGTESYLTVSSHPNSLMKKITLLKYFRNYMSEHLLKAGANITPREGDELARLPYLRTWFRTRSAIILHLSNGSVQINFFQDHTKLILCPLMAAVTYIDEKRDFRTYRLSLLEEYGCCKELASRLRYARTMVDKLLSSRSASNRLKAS
Sfp PPTase inh – inhibitors of Bacillus subtilis Sfp phosphopantetheinyl transferase; Biochemical Sfp PPTase activity, qHTS; Q9F4F7; Potency, µM, for inactives: largest response in the series, negative = inhibition, hits mostly inhibitors; AID 1490; 310,000 tested, 3.5% active;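 also: the enzyme is Sfp with the accession as filed and its product quenches rhodamine fluorescence; potency is read from the fitted curve at half-maximal effect; 0% = enzyme reaction without inhibitor and -100% = no enzyme wells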
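Fluorescence-quenching assay: 15 nM Sfp-PPTase preincubated 15 min at room temperature with compound, then 5 uM rhodamine-CoA and 12.5 uM BHQ-2-labelled YbbR peptide added. Fluorescence (ex 525/em 598 nm) read at start and after 30 min; difference gives rate.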
An asterisk follows results filed as active; ? = inconclusive; . = no result shown; [ ] = another dose, or the depositor's remark. Unless noted, calls follow the shape of the dose curve; as a rule, active = well fitted curve in the direction sought with a large enough effect; inconclusive = small, poorly fitted or top-dose-only effect, or another doubt; inactive = no such curve, though single readings can be large; an effect the other way counts as inactive or inconclusive. Unless noted, % is scaled to controls: 0 for no effect and ±100 for the full control effect.

SMILES	VDR inhibitor	G9a block	CCT modulator	MmCpn inh	PLK1 PBD block	Sfp PPTase inh
C=CCN1C(c2cccc(C(F)(F)F)c2)=CS/C1=C(/C#N)c1nnc(N2CCOCC2)n1-c1ccccc1	-28%	79µM*	-9	0%	-12%	-29%
CCOC(=O)c1ccc(N2C(=O)C3CCCN3C2=S)cc1 (stereo unspecified)	-21%	1%[12.7 µM]	-1	-1%	12µM*	.
COc1ccc(-c2cc(C(=O)NCCc3ccc(OC)c(OC)c3)c3c(-c4ccc(F)cc4)[nH]nc3n2)cc1	2%	9%[59 µM]	.	.	.	.
CCC(Sc1nc(-c2ccccc2)cc(=O)[nH]1)C(=O)O (stereo unspecified)	5%	1%[59 µM]	-2	-1%	-4%	9%
CCOC(=O)c1c(C)[nH]c(C)c1S(=O)(=O)N1CCC(C(=O)N2CCN(c3cccc(C)c3C)CC2)CC1	12%	-34%[59 µM]	.	.	.	.
COc1ccc(N2C(=O)C(Cl)=C(N(CCO)Cc3ccccc3)C2=O)cc1	6%	50µM*	-1	0%	-3%	-11%
Cc1cc(Nc2ccccc2)c2c([N+](=O)[O-])ccc(C)c2n1	0%	11µM*	-2	-2%	-14%	?
COc1ccc(N2CCN(S(=O)(=O)c3cc(-c4cc(C)no4)ccc3C(C)C)CC2)cc1	25%	22µM*	-1	-3%	-3%	-7%
Cc1ccc(-c2nnc(-c3ccccc3)c(-c3ccccc3)n2)cc1	-19%	?	0	1%	-3%	-27%
O=C(Nc1ccc2nc(-c3ccco3)[nH]c2c1)c1cccs1	6%	14µM*	-4	-4%	-13%	-12%
O=C(NC(=S)Nc1ccccc1Br)c1ccc2c(c1)OCO2	-15%	0%	-2	0%	-6%	-1%
Cc1ccc(N=c2c([N+](=O)[O-])nn(-c3ccc4c(c3)OCCO4)n2O)c(Cl)c1	.	45µM*	.	0%	.	-15%
COc1ccccc1NC(=O)C(=O)NNC(=O)c1ccco1	-5%	8.9µM*	-1	0%	-3%	-9%
COc1ccc(OCCOCCN2CCOCC2)cc1	-11%	11µM*	-3	1%	-6%	-16%
CCc1nnc(NC(=O)CN2CCN(Cc3ccc(F)cc3)CC2)s1	-11%	-10%	0	-10%	-5%	9%
Cc1nn(C)c2c1c(C(F)(F)F)cc(=O)n2Cc1ccc(Br)cc1F	2%	71%[59 µM]	.	.	.	.
CCNc1ccc(C(=O)OCC(=O)N(Cc2ccccc2)C(C)(C)C)cc1[N+](=O)[O-]	6%	89µM*	0	-2%	-3%	2%
C=CCN1C(=O)c2ccc(C(=O)N(C)CC(=O)Nc3c(C)cccc3C)cc2C1=O	-13%	50µM*	-5	3%	-13%	.
CCN1CCN(c2ccc(S(=O)(=O)N3CCOCC3)cc2NC(=O)c2ccccc2SC)CC1	-1%	32µM*	-6	-2%	-1%	.
CCN(CC)S(=O)(=O)c1ccc(NC2=NS(=O)(=O)c3ccccc32)cc1	9%	4%	-2	-6%	1%	7%
Cc1[nH]c2ccccc2c1CN1CCC(Cc2ccccc2)CC1	-11%	14µM*	-3	3%	-9%	79µM*
CCCN1CCN(C(=S)Nc2ccc3nc(N4CCN(CC)CC4)cc(C)c3c2)CC1	8%	45µM*	-1	0%	-2%	12%
CCOC(=O)c1c(NC(=O)COc2ccc(Cl)cc2Cl)sc2c1CCCCC2	7%	9%[59 µM]	.	.	.	.
COc1ccc2c(c1OC)C(=O)OC2CC(=O)c1ccc(O)c(O)c1 (stereo unspecified)	13%	40µM*	0	-1%	0%	-16%
CC(=O)c1ccc(NC(=O)CSc2nc(-c3ccccc3C)nc3c2c(=O)n(C)c(=O)n3C)cc1	15%	?	.	.	.	.
CCOC(=O)C1CCCN(C(=O)CSc2ccccc2)C1 (stereo unspecified)	12%	8%[59 µM]	1	1%	-25%	4%
O=C(/C=C/c1ccc(Br)o1)Nc1nnc(C2CC2)s1	.	56µM*	.	-2%	.	?
CCOC(=O)C1CCCN(C(=O)c2cc(Cl)ccc2Cl)C1 (stereo unspecified)	6%	45µM*	0	-3%	0%	13%
